From PubChem BioAssay
The source made the active and inactive calls.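 How the source made its calls, unless noted: active means NADPH fluorescence slope more negative than the mean of all samples by about 3 SD, 99.7% confidence; inactive means the rest.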

Legend:
[1] = inhibitors of TNFa-induced NFkB p65 translocation, primary screen, imaging, HUVEC, MLSMR starter and 10KST1 sets (AID 438;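 active means inhibition above 20% together with a positive visual image hit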;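 further: compound added about 3h40 before a 20 min TNFalpha stimulation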;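 on inhibition: signal is the nuclear over cytoplasmic p65 intensity ratio per well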); conditions: HUVEC TNFa-induced p65 nuclear translocation; cell count: measured here: nuclei count (cytotoxicity indicator), at 2.08 µM; inhibition: at 2 µM, stronger effect = higher value, 0% TNFa-plus-vehicle, 100% no-TNFa wells
[2] = reduction of polyQ htt aggregates in cells – imaging, exon1htt(103Q)mCFP cells, high-content imaging, primary screen (AID 483;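 active means visual image review flags a hit and inhibition of aggregation exceeds 20%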;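 further: compound exposure lasted 3 days before fixation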;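 on nuclei count: percent of the per-plate median nuclei count of sample wells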); conditions: exon1htt(103Q)mCFP cell line, aggregate imaging, at 2 µM; inhibition of aggregation: stronger effect = higher value; nuclei count: measured here: cell count, toxicity
[3] = endothelial E-selectin expression blockers – imaging, HUVEC, immunofluorescence, MLSMR starter and 10KST1 sets, primary screen (AID 487;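 active means visually confirmed hit in the image check and inhibition above 20%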;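 on inhibition: signal is fraction of cell area covered by stained E-selectin grains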;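 on nuclei count: 100% = median nuclei count of all wells on the same plate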); conditions: HUVEC TNFalpha-induced E-selectin immunofluorescence imaging, at 2 µM; inhibition: stronger effect = higher value; nuclei count: measured here: cell number, toxicity
[4] = molecular target: Voltage-gated potassium channel subunit beta-2 (Rattus norvegicus) (UniProt P62483); test: inhibitors of rat Kvbeta2 reductase activity – biochemical, NADPH fluorescence, primary screen (AID 622;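 active means fluorescence slope higher than the sample average by over 3 SD, cut at about -0.22 in these data, passing the limit was not always enough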;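 further: slope of raw intensity against log time taken from 70 to 1610 s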); conditions: recombinant KvBeta, 4-cyanobenzaldehyde reduction, at 10 µM, stronger effect = higher value
Chain of Voltage-gated potassium channel subunit beta-2 (Rattus norvegicus) (P62483 whole entry, looked up): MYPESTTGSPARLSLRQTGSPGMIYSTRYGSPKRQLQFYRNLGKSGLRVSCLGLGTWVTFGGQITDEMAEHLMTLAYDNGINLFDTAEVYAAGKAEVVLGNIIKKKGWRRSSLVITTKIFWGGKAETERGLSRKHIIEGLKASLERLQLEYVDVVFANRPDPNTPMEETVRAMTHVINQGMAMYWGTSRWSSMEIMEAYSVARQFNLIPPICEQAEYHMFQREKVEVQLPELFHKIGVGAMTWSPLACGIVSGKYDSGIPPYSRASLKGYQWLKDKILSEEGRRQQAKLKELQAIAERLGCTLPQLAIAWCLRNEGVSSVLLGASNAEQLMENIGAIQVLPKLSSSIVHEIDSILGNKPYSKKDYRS

[5] = molecular target: Voltage-gated potassium channel subunit beta-2 (Rattus norvegicus) (UniProt P62483); test: enhancers of rat Kvbeta2 NADPH turnover – biochemical, NADPH fluorescence, primary screen (AID 623); conditions: Recombinant KvBeta, NADPH fluorescence decrease slope, 10 min; at 10 µM; stronger effect = lower value;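 further: fluorescence intensity change per second fitted from 20 to 320 s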
[6] = molecular target: Alpha-2C adrenergic receptor (Homo sapiens) (UniProt P18825); test: compounds altering alpha2C-coupled GIRK flux – cell-based, HEK293 alpha2C/GIRK1/2, thallium flux, primary screen (AID 624;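 active means fluorescence slope after compound addition differing from the mean of all screened samples at 99.7% confidence, in either direction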;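 further: slope of fluorescence ratio to pre-addition baseline per second over 15 to 24 s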); conditions: thallium flux BTC fluorescence, at 10 µM, actives lie on both sides
Chain of Alpha-2C adrenergic receptor (Homo sapiens) (P18825 whole entry, looked up): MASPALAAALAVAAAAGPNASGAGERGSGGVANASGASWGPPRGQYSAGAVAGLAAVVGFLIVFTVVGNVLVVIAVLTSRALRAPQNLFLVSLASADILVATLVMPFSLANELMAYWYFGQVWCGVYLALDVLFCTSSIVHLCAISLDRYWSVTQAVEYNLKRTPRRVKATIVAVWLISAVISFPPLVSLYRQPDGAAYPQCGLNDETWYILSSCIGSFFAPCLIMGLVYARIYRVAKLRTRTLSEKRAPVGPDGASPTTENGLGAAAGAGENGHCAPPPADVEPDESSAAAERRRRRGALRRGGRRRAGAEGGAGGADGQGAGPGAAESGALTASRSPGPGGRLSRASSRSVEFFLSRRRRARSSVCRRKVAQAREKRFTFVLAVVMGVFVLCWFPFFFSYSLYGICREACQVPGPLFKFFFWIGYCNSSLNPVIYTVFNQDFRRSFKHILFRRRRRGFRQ

[7] = blockers of RIG-like receptor reporter activation – cell-based, Sendai virus stimulus, luciferase, 10K MLSCN set, TLR/RLR signaling modifier project, primary screen (AID 602276;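 active means inhibition at or above 50% at 10 µM; inactive means inhibition below 50%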;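 further: firefly luciferase from ISG56 promoter only with Renilla not read in this screen; 0% = Sendai virus plus DMSO and 100% = medium plus DMSO without virus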); conditions: HEK293 RL24 IRF3 luciferase reporter, at 10 µM, stronger effect = higher value
[8] = TLR3 IRF3 reporter activation blockers – cell-based, poly I:C stimulus, luciferase, 10K MLSCN set, primary screen (AID 602277;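 active means inhibition of the reporter signal at or above 50%; inactive means inhibition below 50%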); conditions: HEK293-TLR3 RL24 IRF3 luciferase reporter, at 10 µM, stronger effect = higher value

SMILES | cell count [1] | inhibition [1] | inhibition of aggregation [2] | nuclei count [2] | inhibition [3] | nuclei count [3] | fluorescence slope [4] | NADPH fluorescence slope [5] | slope [6] | inhibition [7] | inhibition [8]
O=C(Cn1c(=O)sc2ccccc21)NCCOc1ccccc1F | 780 | -12% (inactive) | -3.1% (inactive) | 104% | 36.2% (inactive) | 108% | -0.514 (inactive) | -9e-06 (inactive) | 0.00676 (inactive) | 0.0246% (inactive) | 6.19% (inactive)
COc1ccccc1N(CC(=O)NCc1ccccn1)S(C)(=O)=O | 355 | -7.9% (inactive) | 26.7% (inactive) | 83.6% | 29.3% (inactive) | 75.4% | -0.422 (inactive) | -4.6e-05 (inactive) | 0.00261 (inactive) | 7.95% (inactive) | 32.3% (inactive)
Cc1nc(NCc2ccc3c(c2)OCO3)c2oc3ccccc3c2n1 | 292 | 12.8% (inactive) | -3.5% (inactive) | 105% | 44.7% (inactive) | 101% | -0.516 (inactive) | 2.5e-05 (inactive) | 0.00488 (inactive) | 4.64% (inactive) | -12% (inactive)
CCCS(=O)(=O)N1CCN(C(=O)c2cccs2)CC1 | 559 | 7.2% (inactive) | 5.4% (inactive) | 91% | -58.9% (inactive) | 102% | -0.622 (inactive) | -3.8e-05 (inactive) | 0.00496 (inactive) | 13.1% (inactive) | 3.31% (inactive)
COc1cccc(-c2cc(C(F)(F)F)nc(NCc3ccco3)n2)c1 | 449 | 1.7% (inactive) | 28.6% (inactive) | 97.3% | -25.2% (inactive) | 94.3% | -0.469 (inactive) | -5.6e-06 (inactive) | 0.00562 (inactive) | -7.28% (inactive) | 19.1% (inactive)
C[C@@H]1C[C@H](O)c2cc(Cl)ccc2N1 | 404 | -7.2% (inactive) | 17.5% (inactive) | 97.5% | -39.2% (inactive) | 114% | -0.594 (inactive) | -1.8e-05 (inactive) | 0.0061 (inactive) | 11% (inactive) | 27.1% (inactive)
CN1CCN(C2=C(Cl)C(=O)N(c3cccc(Cl)c3)C2=O)CC1 | 396 | 5.9% (inactive) | 8.6% (inactive) | 91.3% | -1.1% (inactive) | 97.4% | -0.355 (inactive) | -3.9e-05 (inactive) | 0.00541 (inactive) | 5.11% (inactive) | 13.1% (inactive)
O=C(Nc1ccc(NC(=O)c2ccco2)nc1)c1cccnc1 | 505 | 19.2% (inactive) | -0.5% (inactive) | 93.2% | 1% (inactive) | 89.3% | -0.472 (inactive) | -2.2e-05 (inactive) | 0.00492 (inactive) | -21.2% (inactive) | -50% (inactive)
COc1ccc(CCn2c(-c3ccco3)nc3nc4ccccc4nc32)cc1 | 806 | -5.6% (inactive) | -7.3% (inactive) | 101% | -25.4% (inactive) | 115% | -0.445 (inactive) | -3.4e-05 (inactive) | 0.00679 (inactive) | 18.8% (inactive) | -6.71% (inactive)
COc1ccccc1N(CC(=O)Nc1cccnc1)S(C)(=O)=O | 623 | 9.2% (inactive) | 20.5% (inactive) | 92.6% | 58.2% (inactive) | 34.6% | -0.408 (inactive) | -6.4e-05 (inactive) | 0.00671 (inactive) | 7.85% (inactive) | 17.6% (inactive)
CC(Oc1ccc(Cl)cc1Cl)C(=O)Nc1ncccn1 (stereo not drawn) | 433 | 2.5% (inactive) | -1% (inactive) | 102% | 51.5% (inactive) | 124% | -0.409 (inactive) | 9.1e-05 (inactive) | 0.006 (inactive) | -4.61% (inactive) | -6.91% (inactive)
COc1ccc(-n2c(Cc3cccn3C)nnc2SCC(=O)Nc2ccc(Cl)cc2)cc1 | 678 | -5.8% (inactive) | 8.1% (inactive) | 85% | -22.9% (inactive) | 119% | -0.567 (inactive) | -5e-06 (inactive) | 0.0052 (inactive) | 11.4% (inactive) | 23.2% (inactive)
O=C1c2ccccc2C(Nc2ccc3c(c2)OCCO3)N1Cc1ccc2c(c1)OCO2 (stereo not drawn) | 597 | 3.4% (inactive) | -2.8% (inactive) | 102% | -14.2% (inactive) | 106% | -0.553 (inactive) | -5e-05 (inactive) | 0.00464 (inactive) | 3.99% (inactive) | 50.1% (active)
S=c1[nH]nc(Cc2ccccc2)n1-c1ccccc1 | 664 | -5.5% (inactive) | -9.4% (inactive) | 111% | 14.9% (inactive) | 106% | -0.367 (inactive) | -3.9e-05 (inactive) | 0.00525 (inactive) | 9.34% (inactive) | 20.2% (inactive)
Cc1cc(-n2c(C)cc(C(=O)CSc3nc4ccccc4c(=O)n3Cc3ccco3)c2C)no1 | 288 | -8.6% (inactive) | 8.4% (inactive) | 95% | -104% (inactive) | 96.6% | -0.441 (inactive) | -2e-05 (inactive) | 0.00698 (inactive) | 8.08% (inactive) | -48.8% (inactive)
CC(NC(=O)c1cn(C)c2ccc(S(=O)(=O)N3CCCC3)cc2c1=O)c1ccc2c(c1)OCCO2 (stereo not drawn) | 766 | 0% (inactive) | 5.6% (inactive) | 98.3% | 3.8% (inactive) | 103% | -0.483 (inactive) | -0.000101 (inactive) | 0.00703 (inactive) | -4.57% (inactive) | 17% (inactive)
CCCCSc1nc2c(cnn2-c2ccc(F)cc2)c(=O)[nH]1 | 619 | -10.7% (inactive) | 13.9% (inactive) | 81.3% | -19.6% (inactive) | 122% | -0.458 (inactive) | -3.7e-05 (inactive) | 0.00558 (inactive) | 4.85% (inactive) | 12.8% (inactive)
O=C(CNC(=O)c1ccccc1C(=O)O)c1ccccc1 | 653 | 1.8% (inactive) | 9.6% (inactive) | 105% | -147% (inactive) | 124% | -0.42 (inactive) | 1.4e-05 (inactive) | 0.00616 (inactive) | -17.6% (inactive) | -49% (inactive)
O=C(c1ccc(-c2ccccc2)cc1)N1CCC(C(=O)N2CCCC2)CC1 | 237 | -4.7% (inactive) | 0.5% (inactive) | 91.7% | -17.6% (inactive) | 101% | -0.388 (inactive) | -5.3e-05 (inactive) | 0.00472 (inactive) | 16% (inactive) | 8.25% (inactive)
CCS(=O)(=O)N1CCCC(C(=O)NCc2ccccc2Cl)C1 (stereo not drawn) | 257 | -1.9% (inactive) | -1.1% (inactive) | 107% | -15.6% (inactive) | 112% | -0.608 (inactive) | -1.9e-05 (inactive) | 0.00474 (inactive) | 3.16% (inactive) | -6.49% (inactive)
N#CC1=C(N)SC(N)=C(C#N)C1c1ccc(C(F)(F)F)cc1 | 520 | -1.5% (inactive) | -11.9% (inactive) | 114% | -69.1% (inactive) | 187% | -0.472 (inactive) | 2.9e-05 (inactive) | 0.00688 (inactive) | -1.4% (inactive) | -49.4% (inactive)
Cc1ccc(CN2C(=O)CCC2C(=O)NCCCN2CCC(C)CC2)cc1 (stereo not drawn) | 379 | -7.4% (inactive) | 19.6% (inactive) | 85.5% | 6.2% (inactive) | 77.7% | -0.584 (inactive) | -3.4e-05 (inactive) | 0.00384 (inactive) | 14.7% (inactive) | 9.9% (inactive)
Cc1noc(C)c1CSc1nc2cc(S(=O)(=O)N3CCOCC3)ccc2o1 | 515 | -12.1% (inactive) | -33.5% (inactive) | 135% | -52% (inactive) | 118% | -0.478 (inactive) | -0.000262 (inactive) | 0.00432 (inactive) | 16.1% (inactive) | 19.5% (inactive)
OC(CCN1CCOCC1)(c1ccc(Cl)cc1)C1CCCCC1 (stereo not drawn) | 663 | -1% (inactive) | -1.2% (inactive) | 48.5% | 37.9% (inactive) | 120% | -0.588 (inactive) | -2.6e-05 (inactive) | 0.00224 (inactive) | -9.83% (inactive) | -48.9% (inactive)
COc1ccc(OC)c(Nc2nc(-c3sc(N)nc3C)cs2)c1 | 715 | -8.6% (inactive) | 11.3% (inactive) | 104% | -77.1% (inactive) | 105% | -0.34 (inactive) | -4.1e-05 (inactive) | 0.00384 (inactive) | -4.79% (inactive) | -10.6% (inactive)
O=C1CN(c2nc3ccccc3n3cnnc23)CC(=O)N1CCc1ccccc1 | 662 | 10% (inactive) | -13% (inactive) | 112% | -66% (inactive) | 116% | -0.588 (inactive) | -6.3e-05 (inactive) | 0.00474 (inactive) | 6.8% (inactive) | 9.78% (inactive)
COC(=O)c1ccc(CSc2nnc(-c3ccncc3)o2)o1 | 612 | -2.2% (inactive) | -8% (inactive) | 139% | -31.9% (inactive) | 114% | -0.596 (inactive) | -3.4e-05 (inactive) | 0.00373 (inactive) | 12% (inactive) | 13.9% (inactive)
COCCNC(=O)CN(C)S(=O)(=O)c1ccc(Br)cc1 | 465 | 2.1% (inactive) | -10.4% (inactive) | 106% | 24.8% (inactive) | 110% | -0.507 (inactive) | -3.7e-05 (inactive) | 0.00533 (inactive) | 11.2% (inactive) | 12.3% (inactive)
